Screening data as filed in PubChem BioAssay.
14-3-3g Raf – modulators of human 14-3-3 gamma - Raf peptide interaction; FP, 14-3-3gamma / TMR-pS259-Raf peptide binding; inhibition, % at 40 µM; actives 0.19% (n = 160,000); AID 422; in the data active = inhibition above about 30%
Target sequence (P61981 whole entry, looked up): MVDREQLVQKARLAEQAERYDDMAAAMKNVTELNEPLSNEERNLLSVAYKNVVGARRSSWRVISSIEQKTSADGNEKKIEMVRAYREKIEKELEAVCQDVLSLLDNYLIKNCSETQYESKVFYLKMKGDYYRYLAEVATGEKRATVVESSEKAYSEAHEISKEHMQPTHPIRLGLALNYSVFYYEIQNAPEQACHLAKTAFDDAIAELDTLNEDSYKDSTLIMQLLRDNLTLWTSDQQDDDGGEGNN
Large screens that a line does not name were inactive. The sample as a whole holds a higher share of hits than the screen did.

CCCOc1ccc(NC2=CC(=O)CC(C)(C)C2)cc1	none
CCS(=O)(=O)N1N=C(c2ccc(NS(C)(=O)=O)cc2)CC1c1ccc(C)cc1 (centres undefined)	none
COC(=O)Cc1n[nH]c(=S)[nH]c1=O	none
CCCCn1c(SCc2ccc([N+](=O)[O-])cc2)nc2ccc(N3CCOCC3)cc2c1=O	none
CCOC(=O)c1ccc(-n2c(SCC#N)nc3c(sc(=S)n3-c3cccc(OC)c3)c2=O)cc1	none
COC(=O)C1=C(C(=O)OC)C(c2cc([N+](=O)[O-])ccc2OCc2ccccc2Cl)c2sc(=O)[nH]c2S1 (centres undefined)	none
COC(=O)C1=C(C)N(C)C(C)=C(C(=O)OC)C1c1ccc(C(F)(F)F)cc1	none
CC1(C)CC(=O)C=C(N2CCN(C3=CC(=O)CC(C)(C)C3)CC2)C1	none
Cc1cc(C=Nc2ccc(N3CCOCC3)cc2)c(O)c([N+](=O)[O-])c1	14-3-3g Raf 86
Cc1cc(NS(=O)(=O)c2ccc(NC(=O)CCN3C(=O)c4ccccc4C3=O)cc2)no1	none
CCN(CC)c1ccc(CNc2ccc(Br)cn2)cc1	none
N#Cc1cc(-c2ccccc2C(F)(F)F)no1	none
C=CCOc1ccc(C2Nc3ccc(Br)cc3-c3nnc(SC)nc3O2)cc1 (centres undefined)	none
O=C(O)Cn1c(-c2ccccc2)nc2ccccc21	none
COC(=O)C1=C(C)N(C)C(C)=C(C(=O)OC)C1c1ccc(C(=O)OC)cc1	14-3-3g Raf 113
CC1(C(=O)NC2CCCCCC2)CCC(=O)N1CCc1ccc(Cl)cc1 (centres undefined)	none
O=C(C[n+]1ccc2ccccc2c1)c1ccc2c(c1)Cc1ccccc1-2	none
Cc1ccc(Nc2ccc3c4c(cc(=O)n3C)-c3ccccc3C(=O)c24)cc1	none
CCOC(=O)C1=C(C)NC(C)=C(C(=O)OCC)C1c1ccc(-c2ccccc2Cl)o1	none
C[C@H](Cc1ccc(O)c(O)c1)[C@@H](C)Cc1ccc(O)c(O)c1	none
CCCOC(=O)c1ccc2c(c1)C(=O)N(C1CCCCC1)C2=O	none
CCC(=O)Nc1ccc(S(=O)(=O)Nc2cc(C)on2)cc1	none
CC12CCC(C(=O)N(c3ccccc3Cl)C1=O)C2(C)C (centres undefined)	none
N[C@@H](Cc1ccc(O)c(O)c1)C(=O)O	none
COC(=O)C1=C(C)N(C)C(C)=C(C(=O)OC)C1c1ccsc1	none
CCN(CC)c1ccc(-c2cc(C#N)on2)cc1	14-3-3g Raf 41
COC(=O)Cn1c2ccccc2c2nc3ccccc3nc21	none
Cc1ccc(-c2c3c(=O)n(C)c(=O)n(C)c3cn2N2CCOCC2)cc1	none
O=C(C[n+]1ccc2ccccc2c1)c1ccccc1	14-3-3g Raf 45
CC1CCCCN1C(=O)c1cc2c(=O)[nH]c3ccccc3c2s1 (centres undefined)	none
Cc1ccc(N=Cc2cc(Cl)cc([N+](=O)[O-])c2O)c(O)c1	none
CCn1cc(S(=O)(=O)CC(=O)Nc2cccc(C)c2C)c2ccccc21	none
Cc1cc(C)nc(/N=C(\N)Nc2cccc(O)c2)n1	none
Cc1nc2ccccc2c2c1CC(CBr)O2 (centres undefined)	none
Cc1ccc(Sc2nn[nH]n2)cc1	none
Cc1cccc(-n2ccnc2SCC(=O)NC2CCCC2)c1	none
COC(=O)C1=C(C)NC(C)=C(C(=O)OC)C1c1ccc(-c2ccc(Cl)cc2)o1	none
O=C1CN(C(=O)C2(S(=O)(=O)c3ccc(Cl)cc3)CC2)CC(=O)N1CCc1ccccc1	none
Cc1cc(NS(=O)(=O)c2ccc(NC(=O)CCC(=O)O)cc2)no1	14-3-3g Raf 37
CCCCOc1ccc(C(=O)Nc2ccncc2)cc1	none
COCCCNC(=O)c1cccn2c(=O)c3cc4ccccc4cc3nc12	none
CCS(=O)(=O)NCc1cn2ccsc2n1	none
COC(=O)C1=C(C(=O)OC)C(c2cccc([N+](=O)[O-])c2)c2sc(=O)[nH]c2S1 (centres undefined)	14-3-3g Raf 34
Cc1cc(Br)c(O)c(C=Nc2ccc(N3CCOCC3)cc2)c1	none
O=C(O)Cn1c2ccccc2c2nn3cc(-c4ccccc4)nc3nc21	14-3-3g Raf 119
CCOC(=O)C1=C(C)NC(C)=C(C(=O)OCC)C1c1ccc(-c2ccccc2)o1	14-3-3g Raf 40
COC(=O)c1c(NC(=O)c2cc3nc(-c4cccs4)cc(C(F)(F)F)n3n2)sc2c1CCCC2	none
CC(C)n1c(CN2CCN(C)CC2)nc2c1c(=O)n(C)c(=O)n2C	none
O=C(NCCc1ccccc1)c1cccn2c(=O)c3cc(Cl)ccc3nc12	none
O=C(NCC1COc2ccccc2O1)c1cc(-c2cccnc2)nc2ccccc12 (centres undefined)	none
CC(C)c1ccc(-c2csc(NC(=O)c3cccc4ccccc34)n2)cc1	none
CCc1ccc(NC(=O)CSc2nc(C)cc(=O)[nH]2)cc1	none
O=C(C[n+]1cccc(Br)c1)c1ccccc1	none
CSc1cccc(NC(=O)Cn2cccc2)c1	none
CCOC(=O)C1=C(C)NC(C)=C(C(=O)OC)C1c1cccc([N+](=O)[O-])c1 (centres undefined)	none
COCCNC(=O)c1ccc(-n2c(SCc3ccccc3F)nc3ccccc3c2=O)cc1	none
O=C1C(c2ccccc2F)N(Cc2ccccc2)C(=O)CN1C1CCCCCC1 (centres undefined)	none
Cc1sc2c3ccccc3ccc2[n+]1CCC(=O)O	none
CS(=O)(=O)Nc1ccc(C2=NN(S(C)(=O)=O)C(c3ccc(F)cc3)C2)cc1 (centres undefined)	none
Cc1ccc(CN2C(=O)CSc3ccc(C(=O)NCCc4ccc(Cl)cc4)cc32)cc1	none
O=C(O)Cn1c(CCS(=O)(=O)c2ccc(Cl)cc2)nc2ccccc21	none
COc1ccccc1N1C(=O)c2cccc(NC(C)=O)c2C1=O	none
Cc1ccc(N=Cc2cc(Cl)cc([N+](=O)[O-])c2O)cc1Cl	14-3-3g Raf 42
NS(=O)(=O)c1ccc(CCNC(=O)c2cccn3c(=O)c4cc5ccccc5cc4nc23)cc1	14-3-3g Raf 91
CC(=O)N(C)c1ccc(N2CCOCC2)c2c1C(=O)c1ccccc1C2=O	none
Cc1ccccc1C(=O)Nc1sc2c(c1C(=O)NC1CCS(=O)(=O)C1)CCCC2 (centres undefined)	none
COc1ccccc1NC(=O)Nc1ccc2c(c1)OCCO2	none
Cn1cc(CC(=O)NCCCN2CCOCC2)c2ccccc21	none
O=[N+]([O-])c1cc(Cc2ccccc2Cl)cc(C=Nc2ccc(N3CCOCC3)cc2)c1O	none
CC1(C)CC(=S)C=C(N2CCCCC2)C1	14-3-3g Raf 125
CCOCCOC(=O)CCSc1n[nH]c(=O)[nH]c1=O	none
O=[N+]([O-])c1cc(Cl)cc(C=Nc2ccc(Cl)c(-c3nc4ccccc4o3)c2)c1O	none
CN(C)c1ccc(C(=O)N2N=C(c3ccc(Cl)cc3)CC2(O)C(F)(F)F)cc1 (centres undefined)	none
Cn1c(=O)cc2c3c(c(N4CCOCC4)ccc31)C(=O)c1ccccc1-2	14-3-3g Raf 33
CCS(=O)(=O)N1N=C(c2ccc(NS(C)(=O)=O)cc2)CC1c1ccc(F)cc1 (centres undefined)	14-3-3g Raf 92
CC(Cc1ccc(O)c(O)c1)C(C)Cc1ccc(O)c(O)c1 (centres undefined)	14-3-3g Raf 60
CSc1nnc2c(n1)OC(C1CC=C(C)CC1C)Nc1ccccc1-2 (centres undefined)	14-3-3g Raf 83
CC1(C)CC(=O)c2sc(N3CCCCC3)nc2C1	none
Cc1ccc(S(=O)(=O)N(CC(=O)Nc2ccccc2C)Cc2ccccc2)cc1	none
CCC(C)NS(=O)(=O)c1ccc(F)c(C(=O)Nc2ccc(C)c(C)c2)c1 (centres undefined)	none
O=C1CC(c2ccc(F)cc2)n2ncnc2N1 (centres undefined)	none
CCCC(=O)n1nc(-c2ccc(OC)cc2)nc1N	none
CCOc1ccccc1N(CC(=O)Nc1ccccc1C(=O)O)S(C)(=O)=O	none
